From PubChem BioAssay (NCI) come the findings set out here.

Structures are written as SMILES. This is part of a sample that, as a whole, favours compounds with a hit. Of some 83,000 tested, about 20% had one in any assay.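 Plates (96-well) were seeded with cells, treated with compound at one concentration, and incubated for 48 hours before percent growth was determined.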 Values without a mark were called inactive. Calls of active or inactive are those of the source.

For the assay, the system named is UACC-62 melanoma. Kind of assay: NCI-60 one-dose screen, 48 h (100 = growth as untreated, 0 = no growth, -100 = all killed). Particulars: 10 µM unless noted. Here is the method:
Growth inhibition of the UACC-62 human tumor cell line is measured as a screen for anti-cancer activity. Cells are grown in 96 well plates and exposed to the test compound for 48 hours. Compounds are tested at a single concentration, which is 10^-5 M for most compounds. The reported endpoint is percent growth (GI% or GIPRCNT), where numbers from 0 - 100% represent growth inhibition, and numbers from -100% - 0 represent cell death. For example, a value of 40 represents 60% growth inhibition. A value of 0 means no net growth occurred over the course of the experiment. A value of -40 indicates 40% of cells at the beginning of the experiment died by the end of the experiment. A value of -100 means all cells are dead at the end of the experiment.
NCI-60 Human Tumor Cell Lines Screen was performed using the standard one-dose NCI protocol, which is described in more detail at https://dtp.cancer.gov/discovery_development/nci-60/default.htm.
Compounds with GIPRCNT values below 10 were considered active. Activity score was based on GIPRCNT using the following formula: […]
Score is 0 for GIPRCNT values of 100 or above, 50 for GIPRCNT values of 0, and 100 for GIPRCNT values of -100.
For `Cn1cc(-c2cc(N)n3nc(-c4c[nH]c5ccccc45)cc3n2)c2cc(F)ccc21`, the growth was 66.3%.

In the case of `COc1ccc2[nH]cc(-c3cc(N)n4nc(-c5c[nH]c6ccccc56)cc4n3)c2c1`, the growth is -81% (active).

In the case of `Cn1cc(Nc2ncnc(-c3ccc(N4CCCC4)c(C#N)c3)n2)cn1`, the growth was 59.4%.

On to `Nc1nnc(CS(=O)(=O)c2ccccc2)s1`, for which the growth is 91%.

For `N#Cc1c(-c2ccc(F)cc2)nc(SCc2ccccc2)nc1N1CCNCC1`, the growth is -97.3% (active).

Turning to `C[C@@H]1CN(c2ccc3ncc(C#Cc4cncc(C(=O)Nc5ccc(CN6CCN(C)CC6)c(C(F)(F)F)c5)c4)n3n2)C[C@@H](C)O1`, the growth was -65.6% (active).

For the compound `Cc1ccc(C(=O)C[n+]2cccc3c4ccccc4ccc32)cc1`, the growth is 32.2%.

As for `COC(=O)c1cc(C(C)=O)n2c3ccccc3c3ccccc3c12`, the growth is 67%.

With `Fc1ccccc1CNc1nc(SCCN2CCOCC2)nc2c1cnn2CC(Cl)c1ccc(Br)cc1` (stereo not given), the growth was -4.51% (active).

In the case of `Cc1ccc(C(=O)Nc2cc(-n3ccnc3C)cc(C(F)(F)F)c2)cc1C#Cc1cnc2cccnn12`, the growth is -40% (active).

For `COc1ccc2c(c1)N=c1c-2cc2c(O)[nH]c(=S)n2c1=O`, the growth is 34.4%.

For the compound `CC1CCc2c(sc3nc(SCC(=O)c4cccc(Br)c4)n(-c4ccccc4)c(=O)c23)C1` (stereo not given), the growth is 89.8%.

Turning to `ClC(Cn1ncc2c(Nc3cccc(Br)c3)nc(SCCN3CCOCC3)nc21)c1ccc(Br)cc1` (stereo not given), the growth is -44.3% (active).

Consider `O=C(Nc1ccc(Br)cc1)Nc1ccc(-c2ccc3c(c2)NC(=O)/C3=C\c2ccc[nH]2)cc1`, for which the growth is 24.7%.

Consider `C[C@H]1[C@@H](CC(=O)N[C@@H](Cc2coc3ccccc23)B(O)O)O[C@@H]2OC3(C)CC[C@H]4[C@H](C)CC[C@@H]1[C@@]24O3`, for which the growth was -75.8% (active).

For `O=C(N=Nc1c(O)[nH]c2ccc(Br)cc12)c1ccc2nc(-c3ccc(Cl)cc3)[nH]c2c1`, the growth was -74.8% (active).

Regarding `COc1ccc2ccccc2c1/C=C1\SC(=Nc2ccc(O)cc2)NC1=O`, the growth is 16.4%.

Turning to `COc1ccc(/C=C/C(=O)c2ccc(OC)c(S(N)(=O)=O)c2)c(C(F)(F)F)c1`, the growth was 30.6%.

Turning to `COc1ccc(N=Nc2c(N)nn3c(-c4ccc(OC)c(OC)c4)ccnc23)cc1`, the growth is 64.3%.

Take `O=C(N/N=C/c1ccc(B(O)O)s1)c1[nH]c2ccc(Br)cc2c1-c1ccccc1`: the growth is -99.5% (active).

Turning to `COc1c(B(O)O)cc(F)cc1-c1nc2c(F)cc3[nH]ncc3c2c2c1CCCC2`, the growth is -7% (active).

On to `NS(=O)(=O)c1ccc(Nc2nc(N/N=C/c3cc(Br)c(O)c(Br)c3)nc(Nc3ccccc3)n2)cc1`, for which the growth was -26.6% (active).

As to `COc1ccc(-c2cc(-c3cc(C(C)C)c(O)cc3C)nn2-c2ccc(S(N)(=O)=O)cc2)cc1`, the growth is 21.5%.

In the case of `CC(=O)C[n+]1cccc2c3ccccc3ccc21`, the growth is 73.3%.

As to `CCOc1ccccc1[C@H]1C(C(=O)c2ccc(Cl)cc2)C2(N[C@@H]1c1ccccc1)C(=O)Nc1ccc(Cl)cc12` (stereo not given in full), the growth is 17.5%.

As to `COc1ccc2[nH]c(O)c(N=Nc3nc(-c4ccc(C#N)cc4)cs3)c2c1`, the growth was 72.7%.

Consider `COc1ccc2[nH]cc(-c3cc4nc(-c5cn(C)c6ncc(Br)cc56)cc(N)n4n3)c2c1`, for which the growth is -82.5% (active).

Take `CC1=C(C(=O)OCc2ccccc2)C(c2cccc3ccccc23)n2c(nc3ccccc32)N1` (stereo not given): the growth is 17.3%.

In the case of `O=C1Nc2cc(-c3ccc(NS(=O)(=O)c4ccc(F)c(Cl)c4)cc3)ccc2/C1=C/c1ccc[nH]1`, the growth is 32.9%.

With `O=C1c2cccc3c(N4CCN(c5ccccc5)CC4)ccc(c23)C(=O)N1c1cccc(-c2nn(-c3ccccc3)cc2-c2nc3ccccc3s2)c1`, the growth is 91.4%.

For `CCOC(=O)c1ccc(NC(=S)NC(=O)c2cccc(NC(=O)c3ccc(C)cc3)c2)cc1`, the growth is 74.9%.

With `CN1CCN(C(=O)Oc2cc3c(c4ccccc24)[C@H](CCl)CN3C(=O)c2cc3cc(OCCCN4CCC4)ccc3[nH]2)[C@@H]2CSSC[C@H]21`, the growth is -81.9% (active).

With `O=C(CSc1nnc(-c2ccc(-c3nc4ccc(Cl)cc4[nH]3)cc2)o1)Nc1ccccc1`, the growth is 7.34% (active).

As to `Cc1cc(N=C(N)c2ccccc2)ccc1OCCCCCCCCn1ccnc1`, the growth was -3.8% (active).

On to `CC1=C(C(=O)Nc2ccccc2)C(c2cccc(Cl)c2Cl)n2c(nc3ccccc32)N1` (stereo not given), for which the growth was 46.7%.

With `C=CCSc1nnc(-c2c(C)nc3sccn23)o1`, the growth was 74.4%.

As for `Clc1ccc(-c2nc3c4c(-c5ccccc5)c(-c5ccccc5)n(Cc5ccccc5)c4ncn3n2)cc1`, the growth is 11.7%.

Consider `COc1ccc(-c2cc(C)nc3[nH]c(=O)sc23)cc1`, for which the growth was 60.9%.

`COc1ccc(N=Nc2c(N)nn3c(N)c(C#N)c(-c4ccc(F)cc4)nc23)cc1`: the growth was 61.5%.

Consider `COc1ccccc1NC(=O)N/N=C/c1c[nH]c2ccccc12`, for which the growth was 20.3%.
